According to PubChem BioAssay (NCI):
The panel holds about 79,000 compounds, 15% with a hit somewhere; the sample as a whole holds those more often. Calls of active or inactive are those of the source. Rule as the data show it: active = growth inhibition above about 70%; inactive = the rest.

Assays:
[1] = NCI Yeast Anticancer Drug Screen. Data for the rad50 strain (AID 155);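 also: 0% = growth of vehicle-only cultures of the same strain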; details: S. cerevisiae rad50 strain growth inhibition, active compounds read high
Procedure, shortened: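 A DNA repair-deficient yeast mutant serves as the test organism; compound-induced growth inhibition is calculated against vehicle-treated cells.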

[2] = NCI Yeast Anticancer Drug Screen. Data for the mec2-1 strain (AID 157); details: S. cerevisiae mec2-1 strain, active compounds read high
Procedure, shortened: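 Vehicle-treated cultures served as reference for growth inhibition of compound-exposed mec2-1 yeast.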

[3] = NCI Yeast Anticancer Drug Screen. Data for the sgs1 mgt1 strain (AID 161);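 also: 0% = growth of cultures given vehicle only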; details: S. cerevisiae sgs1 mgt1 strain, active compounds read high
Procedure, shortened: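 Read-out: growth inhibition vs vehicle controls. Cells: mutant yeast strain deficient in DNA damage repair.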

[4] = NCI Yeast Anticancer Drug Screen. Data for the cln2 rad14 strain (AID 165);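 also: 0% = growth equal to vehicle treated cultures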; details: S. cerevisiae cln2 rad14 strain, active compounds read high
Procedure, shortened: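 Each compound was tested on cln2 rad14 yeast. Inhibition of growth was calculated against vehicle-exposed controls.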

[5] = NCI Yeast Anticancer Drug Screen. Data for the bub3 strain (AID 167); details: S. cerevisiae bub3 mutant strain, active compounds read high
Procedure, shortened: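 Inhibition values come from growth of compound-treated mutant yeast normalised to vehicle-treated controls.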

[6] = NCI Yeast Anticancer Drug Screen. Data for the mlh1 rad18 strain (AID 175); details: S. cerevisiae mlh1 rad18 strain growth inhibition, active compounds read high
Procedure, shortened: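 Vehicle-treated cultures served as the reference for growth inhibition in a yeast strain carrying DNA damage repair alterations exposed to each compound.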

[7] = at 5.0 µM (retest, dose inferred, filed as 0.5)
[8] = at 50.0 µM (retest, dose inferred, filed as 5.0)

Measured: growth inhibition

CC(=O)Oc1cccc2c(C(=O)CCl)ccnc12
active: [1]; [7] 87% | [1]; [8] 99% | [1]; at 50.0 µM 99.1% | [2]; [7] 86% | [2]; [8] 99% | [2]; at 50.0 µM 95% | [3]; [7] 96% | [3]; [8] 99% | [3]; at 50.0 µM 99.2% | [4]; [8] 99% | [4]; at 50.0 µM 92% | [5]; [7] 90% | [5]; at 50.0 µM 95.3% | [6]; [7] 73% | [6]; [8] 99% | [6]; at 50.0 µM 98.8%
inactive: [4]; [7] 15% | [5]; [8] 18%

CCCCCCCCCCCC(=O)OCCN(CCOC(=O)CCCCCCCCCCC)C(=O)COC(=O)CCCCCCCCCCC
inactive: [1]; [7] -4% | [1]; [8] 39% | [2]; [7] 1% | [3]; [7] 3% | [4]; [7] -2% | [5]; [7] -2% | [5]; [8] 60% | [5]; at 50.0 µM 60.4% | [6]; [7] 1%
active: [1]; at 50.0 µM 99.4% | [2]; [8] 94% | [2]; at 50.0 µM 99.7% | [3]; [8] 92% | [3]; at 50.0 µM 99.8% | [4]; [8] 81% | [4]; at 50.0 µM 99.3% | [6]; [8] 86% | [6]; at 50.0 µM 99.3%

O=C(NC1(OC(=O)c2ccc(Cl)cc2)CC1)c1ccc(Cl)cc1
active: [1]; [8] 97% | [1]; at 50.0 µM 97.8% | [2]; [8] 98% | [2]; at 50.0 µM 97.9% | [3]; [8] 91% | [3]; at 50.0 µM 95.5% | [4]; [8] 97% | [4]; at 50.0 µM 97.5% | [5]; [8] 98% | [5]; at 50.0 µM 97.1% | [6]; [8] 97% | [6]; at 50.0 µM 96.8%
inactive: [1]; [7] 6% | [2]; [7] 14% | [3]; [7] 15% | [4]; [7] 25% | [5]; [7] -8% | [6]; [7] 24%

CN(C)N=Nc1ccc2[nH]c(=O)[nH]c2c1
inactive: [1]; [7] 16% | [1]; [8] 18% | [1]; at 50.0 µM 53% | [2]; [7] 5% | [2]; [8] 9% | [2]; at 50.0 µM 38.8% | [3]; [7] 16% | [3]; [8] -18% | [3]; at 50.0 µM 12.6% | [4]; [7] 13% | [4]; [8] -54% | [4]; at 50.0 µM 29.1% | [5]; [7] 14% | [5]; [8] -11% | [6]; [7] 19% | [6]; [8] 19%
active: [5]; at 50.0 µM 74% | [6]; at 50.0 µM 72.5%

ClC(Cl)=C1C(=C(Cl)Cl)C(Cl)(Cl)C1(Cl)Cl
active: [1]; [8] 98% | [1]; at 50.0 µM 88.2% | [2]; [8] 99% | [2]; at 50.0 µM 92.6% | [3]; [7] 70% | [3]; [8] 99% | [3]; at 50.0 µM 92% | [4]; [8] 97% | [4]; at 50.0 µM 92.7% | [5]; [8] 98% | [5]; at 50.0 µM 91.2% | [6]; [7] 74% | [6]; [8] 98% | [6]; at 50.0 µM 88.2%
inactive: [1]; [7] 51% | [2]; [7] 14% | [4]; [7] 55% | [5]; [7] 56%

Cc1sc(Cc2ccccc2)nc1-c1ccc(N=Cc2ccc(N(CCOS(C)(=O)=O)CCOS(C)(=O)=O)cc2)cc1
inactive: [1]; [7] 53% | [2]; [7] -10% | [3]; [7] 32% | [4]; [7] 38% | [5]; [7] 1%
active: [1]; [8] 95% | [1]; at 50.0 µM 94% | [2]; [8] 97% | [2]; at 50.0 µM 97.8% | [3]; [8] 95% | [3]; at 50.0 µM 96.5% | [4]; [8] 95% | [4]; at 50.0 µM 93.8% | [5]; [8] 94% | [5]; at 50.0 µM 91.3% | [6]; [7] 82% | [6]; [8] 95% | [6]; at 50.0 µM 96.5%

O=[N+]([O-])c1ccc2c(c1)[nH]c1ccccc12
active: [1]; at 50.0 µM 93.2% | [3]; at 50.0 µM 73.8% | [6]; at 50.0 µM 89%
inactive: [1]; [7] -138% | [1]; [8] 36% | [2]; [7] -45% | [2]; [8] -32% | [2]; at 50.0 µM 40.1% | [3]; [7] -65% | [3]; [8] -11% | [4]; [7] -57% | [4]; [8] -63% | [4]; at 50.0 µM 68.6% | [5]; [7] -66% | [5]; [8] -40% | [5]; at 50.0 µM 69.2% | [6]; [7] -139% | [6]; [8] -10%

Cc1scnc1C(C#N)(c1ccccc1)c1ccccc1
inactive: [1]; [7] 9% | [2]; [7] 4% | [3]; [7] 4% | [4]; [7] 8% | [5]; [7] 9% | [6]; [7] 7%
active: [1]; [8] 97% | [1]; at 50.0 µM 98.5% | [2]; [8] 98% | [2]; at 50.0 µM 98.5% | [3]; [8] 98% | [3]; at 50.0 µM 98.7% | [4]; [8] 98% | [4]; at 50.0 µM 98.5% | [5]; [8] 97% | [5]; at 50.0 µM 98.8% | [6]; [8] 97% | [6]; at 50.0 µM 98.5%

O=C(O)CC(C(=O)O)C(c1cccc2ccccc12)c1cccc2ccc3ccccc3c12 (stereo not given)
inactive: [1]; [7] 6% | [2]; [7] 5% | [3]; [7] -5% | [4]; [7] 4% | [5]; [7] 4% | [6]; [7] 7%
active: [1]; [8] 98% | [1]; at 50.0 µM 98.3% | [2]; [8] 99% | [2]; at 50.0 µM 98.2% | [3]; [8] 99% | [3]; at 50.0 µM 98.3% | [4]; [8] 98% | [4]; at 50.0 µM 98.7% | [5]; [8] 99% | [5]; at 50.0 µM 98.7% | [6]; [8] 99% | [6]; at 50.0 µM 97.8%

COc1ccc(-c2c(COC(C)=O)c(COC(C)=O)c3n2CCC3)cc1
inactive: [1]; [7] -4% | [1]; [8] 34% | [2]; [7] -4% | [2]; [8] 19% | [3]; [7] -6% | [3]; [8] 23% | [4]; [7] -3% | [4]; [8] -4% | [5]; [7] -6% | [5]; [8] -3% | [6]; [7] -6% | [6]; [8] 40%
active: [1]; at 50.0 µM 98.5% | [2]; at 50.0 µM 99.1% | [3]; at 50.0 µM 98.9% | [4]; at 50.0 µM 97.8% | [5]; at 50.0 µM 98.8% | [6]; at 50.0 µM 98.8%
